High-throughput results: PubChem BioAssay, several laboratories
Sampled rows, rich in hits. Any-hit rate of the full collection: about 4.1%.
GDH-TPI counter-1 = GDH-TPI coupling enzyme inhibitors, primary screen, artefact control for M. tuberculosis FBA inhibitor project, biochemical, absorbance, full deck. GDH-TPI coupled enzyme counterscreen, NADH absorbance. inhibition, % at 4.8 µM. 360,000 tested, 1.2% active; in the data active means inhibition above about 30%;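 further: 0% = DMSO wells and 100% = wells lacking the enzyme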
Mtb UGM inh = M. tuberculosis UGM enzyme inhibitors, primary screen, biochemical, fluorescence polarization, single point; UDP-galactopyranose mutase (Mycobacterium tuberculosis (strain ATCC 25618 / H37Rv)), …; purified UGM, fluorescence polarization probe displacement; inhibition, % at 10 µM; 320,000 tested, 0.06% active; AID 504406, 2011; in the data active means inhibition above about 10%, passing the limit was not always enough
RecA splice inh = Mtb RecA intein splicing inhibitors, primary screen, biochemical, fluorescence, HTS. Protein RecA (Mycobacterium tuberculosis (strain ATCC 25618 / H37Rv)), P9WHJ3. inhibition, % (no concentration beside the values). cell-free RecA intein splicing. 290,000 tested, 0.75% active. AID 2221, 2009; in the data active means inhibition above about 30%;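 further: 0% = vehicle wells and 100% = reference inhibitor control wells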
Target sequence (P9WHJ3 whole entry, looked up, canonical isoform): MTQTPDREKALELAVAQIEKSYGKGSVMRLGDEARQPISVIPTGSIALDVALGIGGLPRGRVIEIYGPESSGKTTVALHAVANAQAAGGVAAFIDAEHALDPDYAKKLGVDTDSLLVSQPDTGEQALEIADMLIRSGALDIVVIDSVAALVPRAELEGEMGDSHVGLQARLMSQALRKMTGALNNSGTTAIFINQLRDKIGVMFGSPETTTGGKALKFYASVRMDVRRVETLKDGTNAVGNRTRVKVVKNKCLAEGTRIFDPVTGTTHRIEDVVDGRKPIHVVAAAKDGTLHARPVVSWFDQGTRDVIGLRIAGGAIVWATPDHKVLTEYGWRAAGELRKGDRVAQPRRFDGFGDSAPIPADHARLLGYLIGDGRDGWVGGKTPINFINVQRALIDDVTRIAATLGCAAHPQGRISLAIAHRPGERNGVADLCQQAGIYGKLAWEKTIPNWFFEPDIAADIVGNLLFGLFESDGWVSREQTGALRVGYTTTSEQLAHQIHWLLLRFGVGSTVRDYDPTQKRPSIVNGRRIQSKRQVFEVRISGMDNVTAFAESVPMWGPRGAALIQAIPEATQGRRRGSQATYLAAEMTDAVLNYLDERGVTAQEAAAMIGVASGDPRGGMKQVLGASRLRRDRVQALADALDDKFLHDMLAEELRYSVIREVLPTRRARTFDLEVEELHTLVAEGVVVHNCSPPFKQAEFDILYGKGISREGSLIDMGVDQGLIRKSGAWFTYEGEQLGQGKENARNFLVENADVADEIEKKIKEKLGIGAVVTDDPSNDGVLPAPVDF
Rv3671c inh = Rv3671c serine protease inhibitors, primary screen, biochemical, fluorescence polarization, M. tuberculosis H37Rv; inhibition, % at 5.96 µM; P9WHR9; AID 2606, 2010; 320,000 tested, 0.048% active; in the data active means inhibition above about 38%;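 further: extracellular domain of Rv3671c used as enzyme; 0% = enzyme with DMSO and 100% = no enzyme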
FBA Mtb inh = Mtb FBA enzyme inhibitors, primary screen, biochemical, fluorescence, strain H37Rv; Fructose-bisphosphate aldolase (Mycobacterium tuberculosis (strain ATCC 25618 / H37Rv)), …; purified M. tuberculosis FBA, fluorescence read-out; inhibition, % at 1 µM; 360,000 tested, 2.3% active; AID 588726, 2011;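 further: 0% = vehicle and 100% = reference inhibitor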
BH1578 lux ind = inducers of Vibrio cholerae quorum light production without autoinducers, primary screen, BH1578 luxS cqsA deficient, single point; activation, % at 18.7 µM; 350,000 tested, 0.16% active; V. cholerae BH1578 lux reporter, luminescence, 6 h; in the data active means activation mostly above about 9.7%, no sharp cut-off
Mtb FBA confirm = M. tuberculosis aldolase blockers, biochemical, fluorescence, strain H37Rv, confirmation. AID 651616, 2012. 5,600 tested, 78% active. inhibition, % at 1 µM. shares compounds with FBA Mtb inh. purified M. tuberculosis FBA, fluorescence read-out;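 further: 0% = vehicle wells and 100% = reference inhibitor wells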
GDH-TPI counter-2 = GDH-TPI coupling enzyme inhibitors, artefact control for M. tuberculosis FBA inhibitor project, biochemical, fluorescence, high throughput; GDH-TPI coupled enzyme counterscreen; shares compounds with FBA Mtb inh; 5,600 tested, 81% active; AID 652141, 2013; inhibition, % at 1 µM; in the data active means inhibition above about 10%
GDH-TPI DR = GDH-TPI coupling enzyme inhibitors, dose response, artefact control for M. tuberculosis FBA inhibitor project, biochemical, fluorescence, IC50 | AID 652145, 2013 | GDH-TPI coupled enzyme assay, artifact counterscreen | IC50, µM | shares compounds with FBA Mtb inh | 170 tested, 79% active; call rule not given here
An asterisk follows results filed as active. Unless noted, no stated cut-off is given here; in the data, active means inhibition above about 27%; inactive means the rest.

How did C/C=C(\C)C(=O)O[C@H](c1cc2ccc(=O)oc2cc1OC)[C@@H](O)C(C)(C)O do in these assays?
GDH-TPI counter-1: 18; Mtb UGM inh: 4; Rv3671c inh: 0; FBA Mtb inh: 40*; BH1578 lux ind: inactive; Mtb FBA confirm: 90*; GDH-TPI counter-2: 58*

What do the screens show for `CC(C)(C)Sc1ccc2nc3c(n2c1)CCCC3`?
GDH-TPI counter-1: -1; Mtb UGM inh: 0; RecA splice inh: 2; Rv3671c inh: 4; FBA Mtb inh: 30*; BH1578 lux ind: inactive; Mtb FBA confirm: 95*; GDH-TPI counter-2: 56*

Results for CCOC(=O)c1sc(Nc2nc3c(OC)cccc3s2)nc1C ?
GDH-TPI counter-1: 1; Mtb UGM inh: 0; RecA splice inh: -3; Rv3671c inh: 6; FBA Mtb inh: 66*; BH1578 lux ind: 7; Mtb FBA confirm: 64*; GDH-TPI counter-2: 57*

How did CC(=O)Nc1ccc(Nc2nc(C)c([N+](=O)[O-])c(N(C)c3ccccc3)n2)cc1 do in these assays?
GDH-TPI counter-1: 13; Mtb UGM inh: 1; RecA splice inh: 4; Rv3671c inh: -8; FBA Mtb inh: -4; BH1578 lux ind: 0

Results for O=C(Nc1cccc2ccccc12)N1CCN(c2ccccc2)CC1 ?
GDH-TPI counter-1: 4; Mtb UGM inh: -2; Rv3671c inh: 4; FBA Mtb inh: 27*; BH1578 lux ind: inactive; Mtb FBA confirm: 115*; GDH-TPI counter-2: 100*

How did Cc1c(C)c2ccc(OCC(=O)N3CCC(C(=O)O)CC3)cc2oc1=O do in these assays?
GDH-TPI counter-1: 8; Mtb UGM inh: -2; RecA splice inh: 1; Rv3671c inh: -11; FBA Mtb inh: 103*; BH1578 lux ind: 0; Mtb FBA confirm: -5; GDH-TPI counter-2: -5

How did CCN1CCN(c2oc(-c3ccc(OC)cc3)nc2C#N)CC1 do in these assays?
GDH-TPI counter-1: 26; Mtb UGM inh: -1; RecA splice inh: -3; Rv3671c inh: 5; FBA Mtb inh: 32*; BH1578 lux ind: 0; Mtb FBA confirm: 143*; GDH-TPI counter-2: 119*

Results for Cc1ccc(S(=O)(=O)Nc2ccc3c(c2)C(=O)N([C@@H](C)CO)C[C@@H](C)[C@@H](CN(C)CC2CC2)OCCCC[C@@H](C)O3)cc1 ?
GDH-TPI counter-1: 2; FBA Mtb inh: -3; BH1578 lux ind: 2

Results for CC1(C(=O)Nc2ccc3c(c2)OCCO3)CCC(=O)N1CCOc1ccccc1 (stereo unspecified) ?
FBA Mtb inh: -1

How did COCCNC(=O)/C(C#N)=C/c1ccc(O)c([N+](=O)[O-])c1 do in these assays?
GDH-TPI counter-1: 14; Mtb UGM inh: 1; RecA splice inh: 0; Rv3671c inh: -7; FBA Mtb inh: -11; BH1578 lux ind: 0

Results for C[C@]12c3[nH]c4cc(-c5ccco5)ccc4c3CCN1C(=O)[C@@H](CC(=O)NCc1cccc(C(F)(F)F)c1)C[C@@H]2C(=O)N1CCCCC1 ?
GDH-TPI counter-1: 7; FBA Mtb inh: 16; BH1578 lux ind: 0

How did CC[C@@H]1C=C(C(=O)O)[C@H](c2ccc(OC)c(OC)c2)N1S(=O)(=O)c1ccc(C)cc1 do in these assays?
GDH-TPI counter-1: 10; Mtb UGM inh: -1; Rv3671c inh: 6; FBA Mtb inh: 4; BH1578 lux ind: inactive

How did COc1ccc(Br)cc1C(=O)N/N=C/c1ccc([N+](=O)[O-])cc1 do in these assays?
GDH-TPI counter-1: 4; Mtb UGM inh: -1; RecA splice inh: -1; Rv3671c inh: 4; FBA Mtb inh: 2; BH1578 lux ind: 0

What do the screens show for `Cc1cc(OCc2nn[nH]n2)c2c3c(c(=O)oc2c1)CCCC3`?
GDH-TPI counter-1: 10; Mtb UGM inh: -1; RecA splice inh: 3; Rv3671c inh: -10; FBA Mtb inh: 84*; BH1578 lux ind: 0; Mtb FBA confirm: 59*; GDH-TPI counter-2: 47*

Results for Cc1nccc2c1[nH]c1ccccc12 ?
GDH-TPI counter-1: 3; Mtb UGM inh: 1; RecA splice inh: -5; Rv3671c inh: 8; FBA Mtb inh: 94*; BH1578 lux ind: -1; Mtb FBA confirm: 4; GDH-TPI counter-2: -4

How did Cc1cc(C)c2c(n1)nn1c(C)c(CCC(=O)NCc3ccco3)c(C)nc21 do in these assays?
GDH-TPI counter-1: 2; Mtb UGM inh: -1; RecA splice inh: -3; Rv3671c inh: 3; FBA Mtb inh: 30*; BH1578 lux ind: 1; Mtb FBA confirm: 71*; GDH-TPI counter-2: 48*

What do the screens show for `Clc1nc(Oc2ccccc2)nc(-c2cn(-c3ccccc3)c3ccccc23)n1`?
GDH-TPI counter-1: 14; Mtb UGM inh: 0; RecA splice inh: 6; Rv3671c inh: 0; FBA Mtb inh: 56*; BH1578 lux ind: inactive; Mtb FBA confirm: 45*; GDH-TPI counter-2: 40*

What do the screens show for `Cc1ccc(-c2nnc(-c3cccs3)o2)cc1`?
GDH-TPI counter-1: 9; Mtb UGM inh: -1; RecA splice inh: -2; Rv3671c inh: 1; FBA Mtb inh: 54*; BH1578 lux ind: -1; Mtb FBA confirm: 61*; GDH-TPI counter-2: 49*

How did COc1ccc(-c2cn3cccnc3n2)cc1NC(=O)c1cc(OC)c(OC)c(OC)c1 do in these assays?
GDH-TPI counter-1: 20; Mtb UGM inh: -1; RecA splice inh: 3; Rv3671c inh: 3; FBA Mtb inh: 32*; BH1578 lux ind: 2; Mtb FBA confirm: active; GDH-TPI counter-2: active

What do the screens show for `Cc1cccc(NC(=O)C(C)SCc2nc3sc4c(c3c(=O)[nH]2)CCCC4)n1` (stereo unspecified)?
GDH-TPI counter-1: 6; Mtb UGM inh: 1; RecA splice inh: -2; Rv3671c inh: -4; FBA Mtb inh: 31*; BH1578 lux ind: -1; Mtb FBA confirm: 153*; GDH-TPI counter-2: 93*

What do the screens show for `COc1ccc2c(c1)c(=O)oc1cc(OCC(=O)N3CCC(C)CC3)ccc12`?
GDH-TPI counter-1: 18; Mtb UGM inh: 1; RecA splice inh: -4; Rv3671c inh: -9; FBA Mtb inh: 21; BH1578 lux ind: -2

How did O=C1NC(=O)C(=Cc2ccccc2[N+](=O)[O-])C(=O)N1 do in these assays?
GDH-TPI counter-1: 7; FBA Mtb inh: -1; BH1578 lux ind: -1
